Experiment [1] is described as follows: optical density shifts of acrAB sulA E. coli – strain DRC41, OD650, 48 h, E. coli filamentation inducer project, primary screen (AID 1152).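 Also: E. coli MC1000 strain DRC41 lacking acrAB efflux pump and sulA.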 The note with it: higher = more signal, called active from +8 up or from −8 down.
Experiment [2] in a line: probe aLefty1 binding on compound microarray – biochemical, small-molecule microarray, 635/667 nm fluorescence, primary screen (AID 1153).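 Also: score merges spot fluorescence with signal-to-noise ratio from the scanned slide images.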 The note with it: higher = more signal.
Experiment [3] is described as follows: plasmodial surface anion channel blockers, osmotic lysis – cell-based, P. falciparum Indochina, OD700, 1 h, primary screen (AID 1154). The note with it: P. falciparum Indochina infected RBC osmotic lysis, higher = more signal, called active from +8 up or from −8 down.
Experiment [4] is described as follows: plasmodial surface anion channel blockers, osmotic lysis – cell-based, P. falciparum Indochina, OD700, 2 h, primary screen (AID 1155).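 Also: lysis reports solute entry through the parasite surface anion channel PSAC.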 The note with it: P. falciparum Indochina infected erythrocytes, higher = more signal, called active from +8 up or from −8 down.
Experiment [5] in a line: changes in parasitized red cell lysis, either direction – P. falciparum Indochina, OD700, 3 h, PSAC antagonist project, primary screen (AID 1156). The note with it: P. falciparum-infected erythrocytes, osmotic lysis, higher = more signal, called active from +8 up or from −8 down.
A short description of experiment [6]: plasmodial surface anion channel blockers, osmotic lysis – cell-based, P. falciparum Indochina, OD700, 18 h, primary screen (AID 1157). The note with it: P. falciparum Indochina infected erythrocytes, osmotic lysis OD700, 18 h; higher = more signal, called active from +8 up or from −8 down.
Experiment [7] in a line: S6 kinase pathway phospho-S6 level changes – cell-based, A549, cytoblot, luminescence, serum-stimulated, primary screen (AID 1158).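 Also: serum-stimulated A549 lung adenocarcinoma cells; signal is phosphorylated S6 detected by cytoblot immunostaining with HRP secondary.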 The note with it: 5 h, higher = more signal.
Experiment [8] addresses NADPH oxidase 2 (Homo sapiens) (UniProt P04839). Kind of experiment: compounds shifting NOX2 Amplex Red fluorescence – cell-based, HEK293-NOX2, PMA-stimulated, NOX inhibitor project, primary screen (AID 1159). Also: test concentration not given here. The note with it: 45 min, higher = more signal, called active from +8 up or from −8 down.
Experiment [9] deals with NADPH oxidase 4 (Homo sapiens) (UniProt Q9NPH5). Kind of experiment: compounds shifting NOX4 Amplex Red fluorescence – cell-based, HEK293-NOX4, tetracycline-induced, NOX inhibitor project, primary screen (AID 1160). The note with it: HEK293-NOX4, Amplex Red H2O2 fluorescence, 45 min; higher = more signal, called active from +8 up or from −8 down.
Chain of NADPH oxidase 4 (Homo sapiens) (Q9NPH5 whole entry, looked up): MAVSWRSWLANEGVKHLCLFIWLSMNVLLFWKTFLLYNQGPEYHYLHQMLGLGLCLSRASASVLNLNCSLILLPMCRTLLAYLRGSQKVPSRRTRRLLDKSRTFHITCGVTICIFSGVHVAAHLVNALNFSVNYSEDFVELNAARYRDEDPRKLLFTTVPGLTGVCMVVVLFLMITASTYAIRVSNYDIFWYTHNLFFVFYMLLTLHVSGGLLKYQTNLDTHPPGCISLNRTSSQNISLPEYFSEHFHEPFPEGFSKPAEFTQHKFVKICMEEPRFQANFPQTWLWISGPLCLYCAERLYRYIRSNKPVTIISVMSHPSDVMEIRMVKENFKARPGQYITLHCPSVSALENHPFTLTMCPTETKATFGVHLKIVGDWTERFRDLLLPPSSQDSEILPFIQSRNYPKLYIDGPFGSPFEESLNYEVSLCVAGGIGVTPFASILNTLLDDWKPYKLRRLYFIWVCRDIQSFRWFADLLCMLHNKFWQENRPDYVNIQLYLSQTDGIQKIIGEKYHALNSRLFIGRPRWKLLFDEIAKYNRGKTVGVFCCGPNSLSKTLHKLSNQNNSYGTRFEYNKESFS
Experiment [10] concerns the target NADPH oxidase 5 (Homo sapiens) (UniProt Q96PH1). Kind of experiment: compounds shifting NOX5 Amplex Red fluorescence – cell-based, HEK293-NOX5, NOX inhibitor project, primary screen (AID 1161). The note with it: HEK293-NOX5, ionomycin, 45 min, higher = more signal.

Calls of active or inactive are those of the source.

Chain of NADPH oxidase 5 (Homo sapiens) (Q96PH1 whole entry, looked up): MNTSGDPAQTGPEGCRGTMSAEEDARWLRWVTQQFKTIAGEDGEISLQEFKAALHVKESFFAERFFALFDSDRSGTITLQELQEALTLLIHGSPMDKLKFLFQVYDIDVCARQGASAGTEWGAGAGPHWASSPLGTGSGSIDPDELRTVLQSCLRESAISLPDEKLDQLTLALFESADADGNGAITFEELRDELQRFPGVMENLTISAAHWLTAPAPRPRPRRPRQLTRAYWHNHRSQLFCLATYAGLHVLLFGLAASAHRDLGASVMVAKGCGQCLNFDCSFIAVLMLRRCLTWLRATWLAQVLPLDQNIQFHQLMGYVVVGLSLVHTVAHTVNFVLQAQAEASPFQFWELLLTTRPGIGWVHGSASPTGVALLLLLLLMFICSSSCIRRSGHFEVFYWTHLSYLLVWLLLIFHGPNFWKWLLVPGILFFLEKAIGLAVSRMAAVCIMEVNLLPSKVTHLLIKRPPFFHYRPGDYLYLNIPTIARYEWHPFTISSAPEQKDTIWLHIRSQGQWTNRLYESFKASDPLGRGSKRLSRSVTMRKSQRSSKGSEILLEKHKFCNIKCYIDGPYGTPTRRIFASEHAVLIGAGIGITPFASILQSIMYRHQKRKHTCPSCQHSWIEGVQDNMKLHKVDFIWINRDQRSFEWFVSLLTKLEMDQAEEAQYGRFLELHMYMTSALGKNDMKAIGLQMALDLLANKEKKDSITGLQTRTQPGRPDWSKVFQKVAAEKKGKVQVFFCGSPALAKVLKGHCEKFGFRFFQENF
Chain of NADPH oxidase 2 (Homo sapiens) (P04839 whole entry, looked up): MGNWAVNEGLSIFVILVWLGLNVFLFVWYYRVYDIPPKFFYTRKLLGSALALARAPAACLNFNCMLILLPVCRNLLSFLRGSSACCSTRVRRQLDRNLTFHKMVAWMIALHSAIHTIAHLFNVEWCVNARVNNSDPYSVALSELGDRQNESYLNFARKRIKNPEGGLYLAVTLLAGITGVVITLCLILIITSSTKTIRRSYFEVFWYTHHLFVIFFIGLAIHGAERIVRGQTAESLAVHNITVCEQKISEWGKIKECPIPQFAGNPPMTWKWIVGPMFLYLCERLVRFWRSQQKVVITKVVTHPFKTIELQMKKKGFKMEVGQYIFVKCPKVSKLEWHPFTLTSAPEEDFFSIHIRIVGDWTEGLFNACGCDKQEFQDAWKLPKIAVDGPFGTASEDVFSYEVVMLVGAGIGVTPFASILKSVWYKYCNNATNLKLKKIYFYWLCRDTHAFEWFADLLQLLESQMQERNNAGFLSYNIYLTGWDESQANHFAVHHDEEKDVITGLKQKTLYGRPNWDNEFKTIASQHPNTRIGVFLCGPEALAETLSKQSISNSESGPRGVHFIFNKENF

Regarding `O=C1N(CCS(=O)(=O)c2ccccc2)Cc2ccccc2[C@H]2OC(c3ccc(OCCCO)cc3)=N[C@@]12CCS(=O)(=O)c1ccccc1`, the z-score in experiment [1] is -0.0143 (inactive); in [3], 31.1 (active); in experiment [4], 28.4 (active); in experiment [5] it was 3.2 (inactive); in experiment [6], 6.48 (inactive); in experiment [7], 0.834. The figures for the z-score in [8], in experiment [9] and in [10] were 0.644 (inactive), 1.5 (inactive) and 0.357, respectively. Also, the composite z-score in [2] was determined as 0.197.

As for `COCCOC(=O)N1C(=O)[C@@]2(c3cc(C#CCC(C(=O)OC)C(=O)OC)ccc31)[C@H](C(=O)N1CCCCCCC1)[C@H]1C(=O)O[C@H](c3ccccc3)[C@H](c3ccccc3)N1[C@@H]2c1ccc(OCCO)cc1`, the z-score in experiment [1] was 0.917 (inactive); in [3], 17.1 (active); in experiment [4], 4.27 (inactive); in experiment [5], 0.791 (inactive); in experiment [6], 1.14 (inactive); in experiment [7], -0.0447. Besides, the z-score in experiment [8] is 0.327 (inactive); in experiment [9], 0.43 (inactive); in experiment [10] it was 0.547. Also, the composite z-score in [2] was found to be 2.5.

As for `O=C1C[C@]2(c3ccc([N+](=O)[O-])cc3)C(=O)N(CC(F)(F)F)c3cc(CO)ccc3[C@H]2N1CC12CC3CC(CC(C3)C1)C2`, the z-score in [1] is 0.458 (inactive); in experiment [3], 0.56 (inactive); in experiment [4], -0.365 (inactive); in experiment [5] it was 0.12 (inactive); in experiment [6], 0.255 (inactive); in experiment [7], 0.229. In addition, the z-score in [8] was -0.347 (inactive); in experiment [9], 0.375 (inactive); in [10] it was 0.0968. Also, the composite z-score in experiment [2] was -0.629.

For `CC(C)c1ccc(NN2C(C(O)c3cccc(O)c3)C=CC3C(=O)N(c4ccccc4)C(=O)C32)cc1` (stereo not given), the z-score is -0.833 (inactive) in experiment [1]; 8.05 (active) in [3]; 1.14 (inactive) in experiment [4]; 1.5 (inactive) in [5]; 1.64 (inactive) in experiment [6]; -0.83 in experiment [7]. Moreover, the z-score is -2.01 (inactive) in experiment [8], -5.51 (inactive) in [9] and -4.13 in experiment [10]. In experiment [2], this molecule had a composite z-score of 0.0523.

For `COC(=O)[C@@]1(Cc2ccc(F)cc2)[C@H]2c3cc(C(=O)N(C)C)n(CCc4ccccn4)c3C[C@H]2CN1C(=O)c1ccccc1`, the z-score in experiment [1] is -0.815 (inactive); in experiment [3], 1.81 (inactive); in experiment [4], -0.0235 (inactive); in experiment [5], 0.892 (inactive); in [6] it was -1.66 (inactive); in [7], 0.402. The z-score is 0.831 (inactive) in experiment [8], 1.03 (inactive) in experiment [9] and 0.234 in experiment [10]. The same molecule yielded a composite z-score in experiment [2] of 1.01.

Take `O=C(CS)NCCCCCCNC(=O)[C@@H]1C[C@@H]2C(=O)N3CCC[C@H]3C(=O)N2[C@@H]1c1ccc(O)cc1`: the z-score is 0.113 (inactive) in [1]; 4.95 (inactive) in [3]; 0.471 (inactive) in [4]; 2.2 (inactive) in experiment [5]; 0.252 (inactive) in experiment [6]; -0.574 in experiment [7]. The z-score was 0.489 (inactive) in [8], -1.38 (inactive) in experiment [9] and -0.141 in experiment [10]. Also, the composite z-score in experiment [2] is -0.55.

As to `CCOC(=O)C1=CCC(c2ccc(C#N)cc2)N(S(=O)(=O)c2ccc(C)cc2)C1` (stereo not given), the z-score is 0.26 (inactive) in experiment [1]; 5.29 (inactive) in [3]; 1.12 (inactive) in experiment [4]; 0.632 (inactive) in experiment [5]; 0.557 (inactive) in experiment [6]; -0.118 in experiment [7]. Also, the z-score in [8] was 0.292 (inactive); in experiment [9], 0.62 (inactive); in experiment [10], -0.303. Moreover, in [2], the composite z-score came to 0.262.

As for `COc1cc(C(O)C2C=CC3C(=O)N(c4ccccc4)C(=O)C3N2Nc2ccc(C#N)cc2)cc(OC)c1OC` (stereo not given), the z-score in experiment [1] was -1.64 (inactive); in [3], 24 (active); in experiment [4] it was 7.24 (inactive); in [5], 0.86 (inactive); in [6], 1.76 (inactive); in experiment [7], -1.15. Moreover, the z-score in experiment [8] is -2.04 (inactive); in [9] it was -5.26 (inactive); in experiment [10], -5.34. The molecule also displayed a composite z-score in experiment [2] of 0.233.

As for `COc1ccc([Si](C)(C)[C@@H]2[C@@H](CC(=O)N(CCO)Cc3ccccc3)O[C@]3(C(=O)N(C)c4ccccc43)[C@H]2C)cc1`, the z-score in experiment [1] is -0.733 (inactive); in [3], 11.8 (active); in experiment [4], 2.07 (inactive); in experiment [5], -0.87 (inactive); in experiment [6], 0.57 (inactive); in experiment [7] it was 0.388. Also, the z-score in experiment [8] was 0.406 (inactive); in [9] it was 0.965 (inactive); in experiment [10], -1.21. This molecule also had a composite z-score in experiment [2] of 0.31.

Regarding `CCOC(=O)C1=C[C@@H](CC)N(S(=O)(=O)c2ccc(C)cc2)[C@H]1c1ccccc1`, the z-score in experiment [1] was -1.03 (inactive); in experiment [3], 1.83 (inactive); in [4], 0.797 (inactive); in [5], -0.187 (inactive); in experiment [6] it was 0.415 (inactive); in experiment [7], -0.388. Also, the figures for the z-score in experiment [8], in [9] and in experiment [10] were 0.0452 (inactive), -0.606 (inactive) and -0.182, respectively. In experiment [2], this molecule had a composite z-score of 0.271.

For the molecule `O=C1[C@]2(CO)C=C(Br)[C@@H](C[C@@H]2c2ccccc2)[C@@]12CO2`, the z-score in experiment [1] was 0.168 (inactive); in experiment [3], 0.0883 (inactive); in experiment [4], 0.0579 (inactive); in experiment [5] it was -0.533 (inactive); in experiment [6], -0.187 (inactive); in experiment [7], -0.364. Also, the z-score in experiment [8] is 0.538 (inactive); in [9], 0.662 (inactive); in experiment [10], -0.211. Also, the composite z-score in [2] is -0.188.

With `COCCOC(=O)N1C(=O)[C@@]2(c3cc(C#CCNC(N)=O)ccc31)[C@H](c1ccc(OCCO)cc1)N1[C@H](c3ccccc3)[C@H](c3ccccc3)OC(=O)[C@H]1[C@@H]2C(=O)N1CCc2cc(OC)c(OC)cc2C1`, the z-score was 0.506 (inactive) in experiment [1]; 3.71 (inactive) in experiment [3]; 1.89 (inactive) in experiment [4]; 0.523 (inactive) in experiment [5]; 1.15 (inactive) in experiment [6]; 0.307 in experiment [7]. The z-score in experiment [8] is 1.89 (inactive); in experiment [9] it was 1.09 (inactive); in experiment [10], 0.284. The composite z-score in experiment [2] was 0.308.

Consider `COCCOC(=O)N1C(=O)[C@@]2(c3ccccc31)[C@H](c1ccc(O)cc1)N1[C@H](c3ccccc3)[C@H](c3ccccc3)OC(=O)[C@H]1[C@@H]2C(=O)N1CCc2cc(OC)c(OC)cc2C1`, for which the z-score in experiment [1] was 0.682 (inactive); in [3], 0.428 (inactive); in experiment [4] it was -0.261 (inactive); in [5], 0.0172 (inactive); in experiment [6] it was -1 (inactive); in experiment [7] it was 1.55. Besides, the z-score in experiment [8] was 0.343 (inactive); in [9], 0.594 (inactive); in experiment [10], 1.95. The molecule further returned a composite z-score in [2] of -0.181.

The values above are taken from PubChem BioAssay.
